A selection: hits, their analogues and other compounds. The true share with any hit is near 4.6%.
D1 antagonist: blocks dopamine activation of the human D1 receptor; P21728; HEK293 TREx D1 cells, calcium flux, dopamine EC80; hits give low values; activity change, negative = inhibition, % at 10 µM; 360,000 compounds, 3.2% hits; AID 504652; in the data active means activity change below about -30%; further: on the % scale 0 is the no-effect control and ±100 the full control effect
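HEK293 T-REx cells expressing inducible, force-coupled D1 receptor; no-wash Ca dye, 30–90 min RT. Cmpd → 180 s read at 1 Hz → EC80 DA → 180 s read.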
TRHR enhancer-1: allosterically enhances the human TRH receptor; 360,000 compounds, 0.66% hits; TRHR cells, fluo-8 calcium fluorescence, EC20 TRH enhancement; enhancement, % at 2 µM; in the data active means enhancement above about 30%; further: 0% is about no effect
Target sequence (P34981 whole entry, looked up): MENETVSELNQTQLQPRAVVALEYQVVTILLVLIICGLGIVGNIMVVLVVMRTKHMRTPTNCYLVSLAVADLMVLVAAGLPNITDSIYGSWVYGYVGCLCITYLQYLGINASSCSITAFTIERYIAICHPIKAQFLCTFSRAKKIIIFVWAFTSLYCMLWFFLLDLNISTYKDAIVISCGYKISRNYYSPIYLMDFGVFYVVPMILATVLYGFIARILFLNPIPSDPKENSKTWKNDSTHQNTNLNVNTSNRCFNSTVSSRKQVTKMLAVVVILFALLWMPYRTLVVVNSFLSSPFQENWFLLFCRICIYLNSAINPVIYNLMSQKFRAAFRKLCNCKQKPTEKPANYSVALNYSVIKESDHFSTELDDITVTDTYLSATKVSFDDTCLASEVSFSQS
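TRHR-expressing cells loaded with fluo-8 calcium dye were read kinetically (ex 480/em 530) during compound addition, then stimulated with an EC20 of TRH (10 nM final). Enhancement of the Gq-mediated intracellular calcium response was scored.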
D1 potentiator: enhances dopamine response at the human D1 receptor. 360,000 compounds, 0.036% hits. HEK293 TREx D1 cells, calcium flux, dopamine EC20 potentiation. AID 504651. potentiation, % at 10 µM. P21728; in the data active means potentiation above about 30%; further: 0% is about no effect
D1 ag: agonists of human D1 dopamine receptor | HEK293 T-REx D1 cells, calcium flux, agonist mode | activation, % at 2 µM | 360,000 compounds, 1% hits; in the data active means activation above about 30%; further: 0% is about no effect
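Agonism was scored from calcium flux recorded over 180 s (1 read/s) after pintool compound addition, following a 10-cycle baseline. Cells were inducible force-coupled HEK293 TREx D1, plated overnight at 30 C and loaded with no-wash calcium dye.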
TRHR agonist-1: activates the human TRH receptor; P34981; TRHR cells, calcium flux fluo-8, FDSS agonist mode; activation, % at 2 µM; 360,000 compounds, 0.18% hits; AID 493084; in the data active means activation above about 30%; further: 0% is about no effect
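In this calcium-flux screen, cells bearing human TRHR are dye-loaded with fluo-8, baselined for 10 cycles, then exposed to library compounds; positive kinetic calcium responses during the agonist phase mark hits, with TRH as control.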
TRHR enhancer-2: confirmation of human TRH receptor allosteric enhancers. activity change, negative = inhibition, % at 46.1 µM. 970 tested, under 10 active. TRH receptor cell assay, enhancer confirmation qHTS. shares compounds with TRHR enhancer-1. AID 493076;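 further: compound effect scored on response to added TRH at EC20 of 10 nM; 0% is about no effect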
TRHR agonist-2: confirmation of human TRH receptor agonists. 970 compounds, 8% hits. shares compounds with TRHR enhancer-1. TRHR-expressing cells, agonist activation read-out. Potency, µM (titrated, usually from 46.1 µM), inactives show at the top dose activation, usual class: activators; further: potency means the concentration at half of the fitted maximal effect; 0% is about no effect; nearly all actives have a fitted effect of over 75% in size
The depositor's hits bear a star; ? = inconclusive; nt = not tested or not shown. Unless noted, the call rests on the fitted dose curve; in most records, active means well fitted curve in the direction sought with a large enough effect; inconclusive means small, poorly fitted or top-dose-only effect, or another doubt; inactive means no such curve, though single readings can be large; an effect the other way counts as inactive or inconclusive.

SMILES | D1 antagonist | TRHR enhancer-1 | D1 potentiator | D1 ag | TRHR agonist-1 | TRHR enhancer-2 | TRHR agonist-2
COC(=O)c1cc(C(=O)Nn2cnnc2)cc([N+](=O)[O-])c1 | 4 | -4 | 0 | 1 | 0 | nt | nt
CCOCC(=O)Nc1ccc(C)c(Cl)c1 | 21 | 62* | -4 | 2 | -1 | -7 | 2%
Cc1cc(C)n(CC(=O)NNC(=O)CCCOc2ccc(Cl)c(C)c2)n1 | 12 | 0 | 0 | 7 | 0 | nt | nt
Cc1ccc2c(Sc3ccc(Cl)cc3)c(C(=O)N3CCC(C)CC3)[nH]c2c1 | -24 | 2 | 1 | 3 | 1 | nt | nt
Cn1c(=O)c(N)c2c3c(c(Br)ccc31)C(=O)c1ccccc1-2 | -9 | -5 | -5 | 73* | 60* | -5 | 18µM*
COC(=O)/C(C#N)=C1/C=Cc2ccccc2N1 | -1 | 54* | 0 | -2 | 0 | -7 | ?
CCOc1ccc(CCNC(=O)c2ccc3c(c2)N(Cc2ccccc2)C(=O)c2ccccc2S3=O)cc1OCC (stereo unspecified) | 0 | -9 | -2 | 6 | 1 | nt | nt
Cc1nc(CC(=O)Nc2nc(-c3ccccc3)cs2)cs1 | -10 | 7 | 9 | 2 | -1 | nt | nt
CCOC(=O)CCc1cc(F)c(S(=O)(=O)N2CCN(S(=O)(=O)c3ccc4c(c3)OCCO4)CC2)cc1F | 13 | 3 | -3 | 3 | -1 | nt | nt
CC1CN(CC(O)COC2CCC(C(C)(C)C)CC2)CC(C)O1 (stereo unspecified) | 4 | 6 | -4 | 5 | 1 | nt | nt
COC(=O)C1(C)NC(c2ccc(O)cc2)C2C(=O)N(c3ccc(C)cc3)C(=O)C21 (stereo unspecified) | -42* | 7 | -6 | 3 | 1 | nt | nt
O=C(NNC(=S)NC(=O)c1ccccc1[N+](=O)[O-])c1ccccc1O | -5 | 1 | -4 | 1 | 2 | nt | nt
Cc1c(NC(=O)Cn2nc(C(F)(F)F)c3c2CCCC3)c(=O)n(-c2ccccc2)n1C | 9 | 58* | -2 | 0 | 0 | -10 | -1%
COc1ccc(S(=O)(=O)N2CCCCC2)cc1NC(=S)Nc1ccccc1 | -24 | 56* | -6 | 2 | 0 | -2 | 1%
N#CNC(=Nc1ccccc1)SCc1ccc(C(=O)O)cc1 | -1 | 5 | -3 | 2 | 2 | nt | nt
CCCOC(=O)CN1C(=O)c2ccc(C(=O)OCCC)cc2C1=O | -28 | 5 | -4 | 0 | 0 | nt | nt
Cc1cccc(C(=O)Nc2c(C(=O)N3CCN(c4ccc(F)cc4)CC3)oc3ccccc23)c1 | 12 | -10 | -4 | 2 | 6 | nt | nt
CCOC(=O)C1(CC2CC2)CCN(S(=O)(=O)C[C@]23CC[C@H](CC2=O)C3(C)C)CC1 | 1 | 1 | -4 | 6 | 34* | 5 | ?
COc1cc(OC)cc(C(=O)NC(=S)Nc2cccnc2)c1 | -5 | 2 | -6 | 1 | -1 | nt | nt
O=C(C1CC(=O)N(c2ccc3c(c2)OCCO3)C1)N1CCN(Cc2ccccc2F)CC1 (stereo unspecified) | 17 | 48* | -5 | 0 | 0 | 3 | -1%
O=C(Nc1ccc(Cl)cc1Cl)c1ccc2c(=O)n3c(nc2c1)CCC3 | 1 | -5 | -7 | 2 | 26 | 2 | ?
Cc1ccc(CC(=O)Nc2ccccc2N2CCOCC2)cc1C | nt | 8 | 0 | 1 | -1 | nt | nt
COc1ccccc1Nc1nc(-c2cccs2)cs1 | -24 | 44* | -6 | 1 | 1 | -5 | 5%
N=c1sccn1CC(=O)Nc1ccc(S(N)(=O)=O)cc1 | 4 | 54* | -3 | 2 | 1 | -1 | 0%
CSCc1ccc(C(=O)NCCSc2ccc(Br)cc2)cc1 | -37* | -3 | -12 | 5 | -1 | nt | nt
CCOC(=O)c1ccc(NC(=O)c2nc(SCc3ccccc3F)ncc2Cl)cc1 | 3 | -2 | 1 | 8 | 5 | nt | nt

Compound activity from PubChem BioAssay.
